In PubChem BioAssay:
Activity calls are given as the source filed them.

How the values were obtained:
[1] = small molecules captured by biotinylated probe aFSTL3 – biochemical, small-molecule microarray, fluorescence 635/667, stem cell growth factor project, primary screen (AID 1064); settings: higher = more signal;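 note: measures binding of the biotinylated anti-FSTL3 antibody to printed compounds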
[2] = binders from COS7 lysate, DM2A8 probe, primary screen, torsin A project, cell lysate, small-molecule microarray, fluorescence 635/667 (AID 1065); settings: higher = more signal, COS7 lysate expressing mutant human TOR1A
[3] = small molecules captured by biotinylated probe aFGF2 – biochemical, small-molecule microarray, fluorescence 635/667, stem cell growth factor project, primary screen (AID 1067); settings: higher = more signal;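 note: measures binding of biotinylated aFGF2 protein to printed compounds on slides; z-score merges feature fluorescence and signal-to-noise across triplicate slides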
[4] = small molecules captured by biotinylated probe aFGF10 – biochemical, small-molecule microarray, fluorescence 635/667, stem cell growth factor project, primary screen (AID 1071); settings: higher = more signal;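 note: score merges 667 nm spot intensity and signal to noise from triplicate slides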
[5] = biological target: Neurogenic locus notch homolog protein 2 (Homo sapiens) (UniProt Q04721); assay: small molecules binding Notch2 protein – biochemical, small-molecule microarray, 635 nm fluorescence, stem cell growth factors, primary screen (AID 1073); settings: higher = more signal
[6] = biological target: Pro-neuregulin-1, membrane-bound isoform (Homo sapiens) (UniProt Q02297); assay: small molecules binding neuregulin-1 protein – biochemical, small-molecule microarray, fluorescence 635/667, psychiatric disease protein project, primary screen (AID 1075); settings: NRG1 binding, 635 nm fluorescence, higher = more signal;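 note: score combines 667 nm spot fluorescence with signal to noise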
[7] = tested on: Neuregulin-1 EGF-like domain; assay: small molecules binding NRG1 EGF domain – biochemical, small-molecule microarray, 635 nm fluorescence, primary screen (AID 1081); settings: higher = more signal;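 note: binding of the protein to compounds printed on small-molecule microarray slides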
[8] = FRG1 expression reporter modulators in myotubes – cell-based, C2C12 myotubes, firefly/Renilla luciferase, luminescence, FRG1 inhibition for FSHD, primary screen (AID 1084); settings: FRG1 promoter luciferase, higher = more signal, called active from +8 up or from −8 down
[9] = small molecules captured by biotinylated probe aFST – biochemical, small-molecule microarray, fluorescence 635/667, stem cell growth factor project, primary screen (AID 1086); settings: higher = more signal;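 note: score merges 667 nm fluorescence with signal-to-noise of each printed compound spot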
[10] = binders of probe aHhip on microarray, primary screen, stem cell growth factor project, biochemical, small-molecule microarray, fluorescence 635/667 (AID 1087); settings: higher = more signal;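 note: score merges spot fluorescence at 667nm with spot signal to noise ratio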

Chain of Neurogenic locus notch homolog protein 2 (Homo sapiens) (Q04721 whole entry, looked up, canonical isoform): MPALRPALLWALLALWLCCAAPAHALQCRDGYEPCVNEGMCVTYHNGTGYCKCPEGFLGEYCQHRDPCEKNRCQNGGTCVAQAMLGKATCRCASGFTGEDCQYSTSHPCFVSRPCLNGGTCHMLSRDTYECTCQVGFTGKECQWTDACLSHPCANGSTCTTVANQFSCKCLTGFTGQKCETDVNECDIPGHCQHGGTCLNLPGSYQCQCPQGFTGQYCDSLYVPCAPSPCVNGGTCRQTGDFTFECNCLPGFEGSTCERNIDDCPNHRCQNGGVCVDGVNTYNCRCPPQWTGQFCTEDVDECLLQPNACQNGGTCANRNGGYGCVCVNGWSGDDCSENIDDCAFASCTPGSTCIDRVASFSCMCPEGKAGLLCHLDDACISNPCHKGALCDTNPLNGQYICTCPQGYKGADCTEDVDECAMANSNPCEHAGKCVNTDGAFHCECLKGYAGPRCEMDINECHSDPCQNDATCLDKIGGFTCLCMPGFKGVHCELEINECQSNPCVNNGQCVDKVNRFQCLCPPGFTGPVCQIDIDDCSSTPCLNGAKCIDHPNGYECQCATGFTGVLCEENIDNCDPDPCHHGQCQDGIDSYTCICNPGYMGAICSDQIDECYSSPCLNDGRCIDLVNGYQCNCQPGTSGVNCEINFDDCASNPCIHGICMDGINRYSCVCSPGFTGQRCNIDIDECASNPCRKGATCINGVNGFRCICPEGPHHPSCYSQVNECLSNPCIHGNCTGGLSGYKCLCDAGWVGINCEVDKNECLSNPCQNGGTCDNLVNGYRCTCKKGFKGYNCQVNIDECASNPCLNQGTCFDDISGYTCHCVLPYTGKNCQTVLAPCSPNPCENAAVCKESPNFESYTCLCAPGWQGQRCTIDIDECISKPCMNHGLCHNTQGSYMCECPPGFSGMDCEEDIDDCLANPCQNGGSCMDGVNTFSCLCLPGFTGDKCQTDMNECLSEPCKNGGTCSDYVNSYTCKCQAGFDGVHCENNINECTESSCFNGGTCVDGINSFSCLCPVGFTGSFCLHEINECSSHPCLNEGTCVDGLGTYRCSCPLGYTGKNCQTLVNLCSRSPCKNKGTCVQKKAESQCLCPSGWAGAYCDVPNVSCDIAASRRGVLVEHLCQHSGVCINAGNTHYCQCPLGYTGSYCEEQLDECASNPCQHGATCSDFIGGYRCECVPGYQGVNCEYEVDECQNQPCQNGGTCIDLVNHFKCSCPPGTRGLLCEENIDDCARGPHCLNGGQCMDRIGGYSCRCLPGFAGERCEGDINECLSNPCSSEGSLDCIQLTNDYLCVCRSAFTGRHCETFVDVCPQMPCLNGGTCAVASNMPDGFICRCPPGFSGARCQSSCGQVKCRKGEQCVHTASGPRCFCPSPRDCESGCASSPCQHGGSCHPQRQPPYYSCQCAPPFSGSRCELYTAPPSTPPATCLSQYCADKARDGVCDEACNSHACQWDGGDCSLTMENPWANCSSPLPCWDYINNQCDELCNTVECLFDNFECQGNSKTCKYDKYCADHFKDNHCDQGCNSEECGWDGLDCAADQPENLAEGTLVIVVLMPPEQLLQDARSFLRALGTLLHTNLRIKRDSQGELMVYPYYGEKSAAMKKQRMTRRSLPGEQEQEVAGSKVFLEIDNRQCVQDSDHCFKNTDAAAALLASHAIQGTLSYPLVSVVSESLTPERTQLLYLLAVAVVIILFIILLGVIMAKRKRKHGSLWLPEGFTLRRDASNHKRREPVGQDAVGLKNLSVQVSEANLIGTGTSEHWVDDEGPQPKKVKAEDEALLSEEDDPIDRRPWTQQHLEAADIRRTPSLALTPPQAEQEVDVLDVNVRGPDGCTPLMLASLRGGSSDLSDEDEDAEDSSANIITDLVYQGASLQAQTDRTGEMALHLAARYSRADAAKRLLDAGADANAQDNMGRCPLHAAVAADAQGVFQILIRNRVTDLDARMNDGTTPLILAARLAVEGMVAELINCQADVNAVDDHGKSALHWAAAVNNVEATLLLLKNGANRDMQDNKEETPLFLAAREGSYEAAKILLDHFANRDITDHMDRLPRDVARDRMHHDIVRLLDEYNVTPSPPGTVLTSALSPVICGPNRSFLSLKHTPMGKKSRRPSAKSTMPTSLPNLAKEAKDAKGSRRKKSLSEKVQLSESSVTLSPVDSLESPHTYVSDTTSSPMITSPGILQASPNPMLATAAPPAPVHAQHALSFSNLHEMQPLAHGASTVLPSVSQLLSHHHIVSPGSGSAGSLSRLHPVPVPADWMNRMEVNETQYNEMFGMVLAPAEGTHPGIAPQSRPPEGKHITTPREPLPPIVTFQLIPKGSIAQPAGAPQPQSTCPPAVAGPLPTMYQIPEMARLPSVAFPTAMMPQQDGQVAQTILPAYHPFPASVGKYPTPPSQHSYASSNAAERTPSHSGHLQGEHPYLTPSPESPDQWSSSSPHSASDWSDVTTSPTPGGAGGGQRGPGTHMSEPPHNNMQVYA
Chain of Pro-neuregulin-1, membrane-bound isoform (Homo sapiens) (Q02297 whole entry, looked up, the tested form may be a part, canonical isoform): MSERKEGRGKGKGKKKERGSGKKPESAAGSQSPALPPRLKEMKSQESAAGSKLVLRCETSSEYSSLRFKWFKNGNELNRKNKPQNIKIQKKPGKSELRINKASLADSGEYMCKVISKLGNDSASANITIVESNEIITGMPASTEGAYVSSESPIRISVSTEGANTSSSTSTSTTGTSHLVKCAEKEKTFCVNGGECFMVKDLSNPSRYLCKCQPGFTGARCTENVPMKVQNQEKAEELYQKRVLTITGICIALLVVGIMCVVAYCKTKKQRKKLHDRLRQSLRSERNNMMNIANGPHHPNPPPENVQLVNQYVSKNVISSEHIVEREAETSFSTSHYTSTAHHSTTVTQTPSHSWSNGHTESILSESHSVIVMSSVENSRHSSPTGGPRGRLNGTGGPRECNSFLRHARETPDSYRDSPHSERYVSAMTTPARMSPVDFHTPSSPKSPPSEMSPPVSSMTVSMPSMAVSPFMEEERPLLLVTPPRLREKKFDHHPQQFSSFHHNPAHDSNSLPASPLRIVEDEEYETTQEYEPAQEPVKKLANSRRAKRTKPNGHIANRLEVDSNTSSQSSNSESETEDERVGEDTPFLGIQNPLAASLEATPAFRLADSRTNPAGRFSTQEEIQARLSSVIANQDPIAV

Compound | composite z-score [1] | composite z-score [2] | composite z-score [3] | composite z-score [4] | composite z-score [5] | composite z-score [6] | composite z-score [7] | z-score [8] | composite z-score [9] | composite z-score [10]
CC(C)(C)N1C(=O)[C@H]2[C@H]3[C@H](O)[C@H](O)CC(=NNC(=O)OCc4ccccc4)[C@@H]3CC[C@H]2C1=O | -0.387 | 0.376 | -0.136 | 0.64 | 0.447 | -0.0123 | 0.254 | 0.674 (inactive) | 0.278 | -0.161
COc1ccc2c(c1)O[C@@H](c1cccc(C(F)(F)F)c1)[C@H](O)C2=O | -0.609 | -0.184 | -0.131 | 0.452 | 0.242 | 0.0761 | 0.4 | -0.682 (inactive) | 0.0335 | -0.236
O=C1C2=CC[C@H]3C(=O)N(C4CCCCC4)C(=O)[C@H]3[C@H]2[C@H](O)[C@@H]2O[C@H]12 | -0.115 | -2.14 | -0.162 | -0.179 | -0.423 | -0.0738 | -0.515 | 11.5 (active) | -0.5 | -0.164
CC(CCC(=O)OC[C@H]1O[C@H](C#Cc2ccccc2)C=C[C@@H]1Oc1ccc(C)cc1)=NO[C@@H](C)c1cc(-c2c(C)cc(C)cc2C)no1 | -0.0913 | -1.14 | -0.144 | -0.558 | -1.58 | 0.122 | -0.525 | 0.87 (inactive) | -0.213 | 0.312
CCOC(=O)CCN1C(=O)[C@H]2[C@H]3[C@H](O)[C@H](O)CC(=NOCC(C)C)[C@@H]3CC[C@H]2C1=O | -0.784 | 1.88 | -0.234 | -1.05 | -0.567 | -0.849 | 0.296 | -0.398 (inactive) | -0.595 | -0.0994
CCOC(=O)CCN1C(=O)[C@H]2[C@H]3[C@H](O)[C@H](O)CC(=O)[C@@H]3CC[C@H]2C1=O | -0.577 | 0.125 | -0.16 | 0.832 | 0.916 | 0.102 | 0.482 | -0.407 (inactive) | 0.658 | -0.27
O=C1[C@H]2[C@H]3[C@H](O)[C@H](O)CC(=NOC[C@@H](O)COCc4ccco4)[C@@H]3CC[C@H]2C(=O)N1Cc1ccc2c(c1)OCO2 | -0.622 | 2.39 | -0.292 | -0.738 | -0.541 | -0.285 | 1.1 | -0.196 (inactive) | -0.0769 | 0.2
CCOC(=O)[C@H](Cc1ccccc1)NC(=O)CCC1CC(OC(=O)NCc2cccc3ccccc23)CC2(CCCC(COC(=O)NCCc3ccccc3OC)O2)O1 (stereo not given in full) | -0.568 | 0.0631 | -0.0538 | 0.586 | 0.967 | 0.341 | 1.02 | 1.37 (inactive) | 0.327 | 0.0623
CCOC(=O)[C@H](Cc1ccccc1)NC(=O)CCC1CC(OC(=O)NCc2ccc3c(c2)OCO3)CC2(CCCC(COC(=O)NCCCN3CCCC3=O)O2)O1 (stereo not given in full) | -0.578 | 0.163 | -0.0001 | 0.377 | 1.06 | 0.503 | 0.85 | 1.5 (inactive) | 0.827 | -0.248
O=C1[C@H]2[C@H]3[C@H](O)[C@H](O)CC(=NOC[C@@H](O)COCc4ccco4)[C@@H]3CC[C@H]2C(=O)N1c1cccc(Oc2ccccc2)c1 | -0.424 | -0.78 | -0.172 | -0.177 | -1.08 | -0.628 | -0.554 | -0.0105 (inactive) | -0.465 | -0.179
O=C1C[C@@H](O)[C@@H](O)[C@@H]2[C@@H]3C(=O)N(C4CCCCC4)C(=O)[C@@H]3CC[C@@H]12 | -0.371 | 0.159 | -0.0113 | 0.394 | 0.334 | 1.05 | 0.546 | 0.129 (inactive) | 0.0535 | -0.0237
CCOC(=O)CCN1C(=O)[C@H]2[C@H]3[C@H](O)[C@H](O)CC(=NNC(=O)OCc4ccc(OC)cc4)[C@H]3CC[C@H]2C1=O | -0.41 | 0.339 | -0.116 | 0.155 | 0.68 | 0.0204 | 0.0944 | -0.971 (inactive) | 0.245 | -0.329
CCOC(=O)[C@H](Cc1ccccc1)NC(=O)CCC1CC(OC(=O)NCc2ccc3c(c2)OCO3)CC2(CCCC(COC(=O)NCCOc3ccccc3)O2)O1 (stereo not given in full) | -0.288 | 0.474 | -0.051 | 0.378 | 0.896 | 0.833 | 1.08 | 1.17 (inactive) | 0.672 | -0.0994
CON=C(C)CCN1CCCc2nc(C)c(C)cc21 | -0.411 | -0.205 | -0.0266 | 0.28 | 0.512 | 0.397 | 0.908 | 0.885 (inactive) | 0.192 | 0.12
COCC#Cc1ccc([C@@H]2N[C@H](C(=O)O)CC[C@H]2C)cc1 | -0.308 | -0.087 | -0.12 | 0.0921 | 0.314 | -0.595 | -0.616 | -1.34 (inactive) | 0.399 | 0.132
CC(=O)OC[C@H]1O[C@H](CC=NO[C@@H](C)c2cn([C@H](CO)Cc3ccccc3)nn2)C=C[C@@H]1OC(C)=O | -0.513 | 0.386 | -0.104 | 0.649 | 0.804 | 1.24 | 0.732 | 0.386 (inactive) | 0.275 | 0.225
CCCC[C@H]1CN2[C@@H](CC[C@@H](C)[C@@H]2c2ccc(Br)cc2)C(=O)O1 | -0.333 | 0.389 | -0.0894 | -0.947 | 0.564 | 1.19 | 1.11 | -0.374 (inactive) | 0.253 | 0.0722

Compound | composite z-score [1] | composite z-score [2] | composite z-score [3] | composite z-score [4] | composite z-score [5] | composite z-score [6] | composite z-score [7] | z-score [8] | composite z-score [9] | composite z-score [10]
OC[C@H]1O[C@H](C#Cc2ccccc2)C=C[C@@H]1O | -0.406 | -0.437 | -0.0732 | 0.325 | 0.322 | 0.0659 | 0.0463 | -0.999 (inactive) | 0.101 | 0.107
COC(=O)CC=C[C@@H](C)[C@@H](C=NOC[C@@H](O)COCc1ccco1)OC | -0.663 | 2.07 | -0.225 | -0.813 | -1.05 | -0.209 | 0.532 | 0.103 (inactive) | -0.466 | -0.164
O=C1C2=CC[C@H]3C(=O)N(c4ccc(F)cc4F)C(=O)[C@H]3[C@H]2[C@H](O)[C@@H]2O[C@H]12 | -0.598 | 0.45 | -0.116 | 0.37 | 0.291 | -0.0808 | 0.0508 | 0.264 (inactive) | 1.14 | -0.0994
COC(OC)[C@@H](C)[C@H](OC)[C@@H](C)[C@H](OC)c1ccccc1 | -0.405 | 0.594 | -0.138 | 0.238 | -0.0257 | -0.445 | -0.561 | -0.406 (inactive) | -0.0188 | -0.0645
O=C1[C@H]2[C@H]3[C@H](O)[C@H](O)CC(=NO[C@@H]4O[C@H](CO)[C@@H](O)[C@H](O)[C@H]4O)[C@@H]3CC[C@H]2C(=O)N1C1CCCCC1 | -0.599 | -0.0085 | -0.0924 | 0.233 | 0.598 | 0.132 | 0.0698 | -0.637 (inactive) | 0.296 | -0.0645
CC(=O)OC[C@H]1O[C@H](CC=NOC(C)CN2CCCCc3nc(C)c(C)cc32)C=C[C@@H]1OC(C)=O (stereo not given in full) | -0.349 | 2.35 | -0.071 | 0.325 | 0.965 | 0.0843 | 0.978 | 0.851 (inactive) | 0.0013 | 0.158
CO[C@H]1COC(=O)CCC[C@H](C)[C@@H](OC)COC(=O)CC=C[C@@H]1C | -0.673 | 0.929 | -0.122 | 0.227 | 0.0458 | -0.21 | -0.179 | -0.0314 (inactive) | -0.106 | -0.0237
C[C@H]1CC[C@H]2C(=O)N[C@H](Cc3ccccc3)C(=O)N2[C@@H]1c1ccccc1 | -0.335 | 0.524 | -0.0893 | 0.412 | 0.301 | -0.717 | 0.366 | 1.33 (inactive) | 0.0175 | -0.13
CC(CCN1CCCCc2nc(C)c(C)cc21)=NO[C@@H](C)c1cc(-c2c(C)cc(C)cc2C)no1 | -0.0105 | -0.454 | -0.232 | -0.33 | -1.93 | 0.0782 | -0.246 | -1.49 (inactive) | -0.689 | -0.134
COC(=O)[C@@H]1CC[C@H](C)[C@@H](c2ccc(C)cc2)N1C(=O)c1ccc(C=NOC[C@@H](O)[C@H]2O[C@@H]3OC(C)(C)O[C@@H]3[C@H]2O)cc1 | -0.264 | 0.123 | -0.0138 | 0.343 | 0.962 | 0.441 | 0.72 | 0.453 (inactive) | 0.794 | -0.271
CO[C@@H]1C=CCC(=O)N[C@@H](C)C(=O)OC[C@@H](OC)[C@H](C)C=CCC(=O)OC[C@H]1C | -0.596 | 2.23 | -0.116 | -0.631 | -0.88 | -0.503 | 0.233 | -0.163 (inactive) | -0.045 | 0.0373
C=CCOCC1CN2[C@@H](CC[C@@H](C)[C@@H]2c2ccc(Br)cc2)C(=O)O1 (stereo not given in full) | -0.155 | 0.0527 | -0.16 | -0.204 | -0.619 | -0.391 | -0.479 | -0.0613 (inactive) | -0.546 | -0.0994
COc1ccc(OC[C@H]2CN3[C@@H](CC[C@@H](C)[C@@H]3c3ccc(Br)cc3)C(=O)O2)cc1 | -0.358 | 0.722 | -0.181 | 0.243 | -0.142 | 0.165 | -0.228 | -0.539 (inactive) | -0.115 | -0.109
CCCNC(=O)OC[C@H]1O[C@H](CCON=C2C[C@@H](O)[C@@H](O)[C@@H]3[C@@H]4C(=O)N(CC)C(=O)[C@@H]4CC[C@@H]23)C=C[C@@H]1Oc1ccc(OC)cc1 | -0.465 | 0.142 | -0.0165 | 0.64 | 0.705 | 0.628 | 0.898 | 0.36 (inactive) | 0.46 | -0.0645
CC(C)=NO[C@@H](C)c1cn([C@H](CO)Cc2ccccc2)nn1 | -0.0953 | 0.463 | 0.153 | 0.423 | 0.579 | 0.763 | 0.442 | -0.88 (inactive) | 0.907 | 0.132
C[C@]12CCC3c4ccc(OCC5CO5)cc4CCC3C1CC[C@@H]2O (stereo not given in full) | 0.157 | 0.258 | -0.0415 | 0.381 | 1.04 | 0.703 | 1.07 | 1.05 (inactive) | 0.473 | -0.0994
O=C1C[C@@H](O)[C@@H](O)[C@@H]2[C@@H]3C(=O)N(Cc4ccccc4)C(=O)[C@@H]3CC[C@H]12 | -0.344 | 0.49 | -0.129 | 0.339 | 0.438 | 0.235 | 0.632 | -0.725 (inactive) | 0.256 | 0.0053
